The record followed here is publication PMC5700166.

Where a chain is given by its changes, count along the chain named.

Holding throughout (assay): protein-binding microarray (PBM); PBM: ~300 nM protein, 6 mM HEPES pH 7.8, 80 mM KCl, 0.5 mM EDTA, 0.5 mM EGTA, 6% glycerol, 35 ng/ul poly-dIdC, 1% milk, 1 h, room temperature; Ap Aiptasia and Nv Nematostella (sea anemones) / Co Capsaspora / Aq Amphimedon (sponge) / Dm Drosophila / Hu human; RHD is the Rel homology domain; high values mean tight binding
Common to all, as to details: dsDNA, one strand shown

Experiment [1] addresses T1, GST-Ap-NF-kB RHD (Exaiptasia pallida (Aiptasia), UniProt A0A913YAJ5 2-422).
T1 sequence: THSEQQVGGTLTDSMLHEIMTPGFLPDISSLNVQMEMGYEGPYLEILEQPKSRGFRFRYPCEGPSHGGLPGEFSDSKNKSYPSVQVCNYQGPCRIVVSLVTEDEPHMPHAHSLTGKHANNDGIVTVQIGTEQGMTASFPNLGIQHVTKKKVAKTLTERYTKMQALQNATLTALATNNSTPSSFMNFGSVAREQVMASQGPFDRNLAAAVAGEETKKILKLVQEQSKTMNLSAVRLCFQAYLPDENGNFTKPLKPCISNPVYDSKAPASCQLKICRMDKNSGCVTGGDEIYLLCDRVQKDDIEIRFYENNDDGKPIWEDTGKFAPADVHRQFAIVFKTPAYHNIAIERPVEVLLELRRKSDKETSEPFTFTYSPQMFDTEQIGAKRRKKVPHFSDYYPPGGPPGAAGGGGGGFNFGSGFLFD

Experiment [2] addresses T2, GST-Nv-NF-kB (Cys allele) (Nematostella vectensis, UniProt E5G601 2-411).
T2 sequence: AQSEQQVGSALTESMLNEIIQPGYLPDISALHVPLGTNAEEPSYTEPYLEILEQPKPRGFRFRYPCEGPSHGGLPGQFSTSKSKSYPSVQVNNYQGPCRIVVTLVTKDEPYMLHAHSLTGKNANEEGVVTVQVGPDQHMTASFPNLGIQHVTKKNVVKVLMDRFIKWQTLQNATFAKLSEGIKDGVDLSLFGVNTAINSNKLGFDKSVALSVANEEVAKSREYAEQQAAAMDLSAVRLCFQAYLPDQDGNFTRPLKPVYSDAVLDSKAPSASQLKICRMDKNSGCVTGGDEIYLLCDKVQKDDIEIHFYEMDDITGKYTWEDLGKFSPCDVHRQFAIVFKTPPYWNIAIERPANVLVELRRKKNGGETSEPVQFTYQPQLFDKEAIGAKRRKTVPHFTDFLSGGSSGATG

Experiment [3] has as its target T3, GST-Nv-NF-kB (Ser allele) (Nematostella vectensis, UniProt A7UNT2 2-411).
T3 sequence: T2 sequence with Q21R, C66S, S207N, E215Q, V217A, E225K, A268E, D399E

Experiment [4] has as its target T4, GST-Co-NF-kB (Capsaspora owczarzaki, UniProt F1ARL5 200-546).
T4 sequence: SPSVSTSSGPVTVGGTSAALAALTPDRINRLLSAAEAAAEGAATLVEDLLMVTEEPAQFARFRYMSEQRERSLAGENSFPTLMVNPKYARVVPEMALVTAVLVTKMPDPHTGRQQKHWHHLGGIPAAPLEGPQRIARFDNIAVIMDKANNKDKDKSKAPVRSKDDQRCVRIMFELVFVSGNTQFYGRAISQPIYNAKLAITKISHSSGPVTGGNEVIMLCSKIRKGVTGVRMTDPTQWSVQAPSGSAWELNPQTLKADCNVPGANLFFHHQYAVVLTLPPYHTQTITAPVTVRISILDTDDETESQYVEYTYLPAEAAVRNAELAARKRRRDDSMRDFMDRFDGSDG

Experiment [5] addresses T5, GST-Dm-Relish (Drosophila melanogaster, UniProt Q94527 99-473).
T5 sequence: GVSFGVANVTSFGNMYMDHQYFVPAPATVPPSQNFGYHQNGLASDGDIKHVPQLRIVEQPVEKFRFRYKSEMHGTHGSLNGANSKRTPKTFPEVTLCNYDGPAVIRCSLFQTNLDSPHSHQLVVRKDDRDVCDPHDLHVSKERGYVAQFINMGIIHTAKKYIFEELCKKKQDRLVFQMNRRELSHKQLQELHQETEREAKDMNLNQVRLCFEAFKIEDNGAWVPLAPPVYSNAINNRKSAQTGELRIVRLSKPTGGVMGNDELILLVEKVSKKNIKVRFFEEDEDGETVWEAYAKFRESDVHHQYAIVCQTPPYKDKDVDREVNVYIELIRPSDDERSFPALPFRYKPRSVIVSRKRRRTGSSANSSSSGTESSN

For experiment [6], the target named is T6, GST-Aq-NF-kB (Amphimedon queenslandica, UniProt A9Y5G7 2-389).
T6 sequence: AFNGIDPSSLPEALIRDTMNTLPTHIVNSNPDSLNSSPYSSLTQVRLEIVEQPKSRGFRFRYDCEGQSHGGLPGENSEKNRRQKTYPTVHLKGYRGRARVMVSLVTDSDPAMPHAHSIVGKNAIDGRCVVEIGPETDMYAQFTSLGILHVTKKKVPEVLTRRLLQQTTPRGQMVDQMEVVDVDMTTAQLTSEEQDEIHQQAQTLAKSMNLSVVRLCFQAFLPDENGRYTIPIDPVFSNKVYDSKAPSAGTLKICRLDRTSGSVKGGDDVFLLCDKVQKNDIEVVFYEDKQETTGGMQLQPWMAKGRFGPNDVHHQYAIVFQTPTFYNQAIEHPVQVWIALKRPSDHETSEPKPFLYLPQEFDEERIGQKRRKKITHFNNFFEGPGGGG

Experiment [7] has as its target GST-Hu-p50 (Homo sapiens, UniProt P19838 7-356).

GST-Hu-p50, sequence (P19838 7-356): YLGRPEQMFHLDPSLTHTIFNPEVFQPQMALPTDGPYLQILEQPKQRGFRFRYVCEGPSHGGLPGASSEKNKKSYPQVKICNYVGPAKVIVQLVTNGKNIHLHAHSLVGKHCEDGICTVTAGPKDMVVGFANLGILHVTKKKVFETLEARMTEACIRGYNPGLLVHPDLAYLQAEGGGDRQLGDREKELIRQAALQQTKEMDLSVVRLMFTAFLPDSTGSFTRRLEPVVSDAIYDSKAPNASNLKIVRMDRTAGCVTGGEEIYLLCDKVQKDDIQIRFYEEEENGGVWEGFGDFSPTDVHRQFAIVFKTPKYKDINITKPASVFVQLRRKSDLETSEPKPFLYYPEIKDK

On to “CCGATTAACATCAAGGGAATGCCTGATGTTAATCGGGTCTTGATTCGCTTGACGCTGCTG”, for which the binding signal in experiment [1] is 2.72 z-score; in experiment [2], 3.58 z-score; in experiment [3], 2.83 z-score; in experiment [4], 1.06 z-score; in experiment [5] it was 2.97 z-score; in experiment [6], 4.2 z-score. This sequence also returned a binding signal in experiment [7] of 1.87 z-score.

Consider “CCGATTAACATCAGGAATTTCCCTGATGTTAATCGGGTCTTGATTCGCTTGACGCTGCTG”, for which the binding signal in experiment [1] is 6.77 z-score; in experiment [2], 10.1 z-score; in experiment [3], 6.94 z-score; in experiment [4], 4.93 z-score; in experiment [5], 5.72 z-score; in experiment [6] it was 10.8 z-score. Moreover, in experiment [7], the binding signal was determined as 6.03 z-score.

Regarding “CCGATTAACATCAGGGGATGCACTGATGTTAATCGGGTCTTGATTCGCTTGACGCTGCTG”, the binding signal was determined as 4.3 z-score in experiment [1]; 4.83 z-score in experiment [2]; 6.02 z-score in experiment [3]; 2.97 z-score in experiment [4]; 9.57 z-score in experiment [5]; 5.85 z-score in experiment [6]. Besides, the binding signal in experiment [7] came to 4.77 z-score.

As for “CCGATTAACATCAGGACGTCCCCTGATGTTAATCGGGTCTTGATTCGCTTGACGCTGCTG”, the binding signal was 7.08 z-score in experiment [1]; 6.03 z-score in experiment [2]; 4.26 z-score in experiment [3]; 2.18 z-score in experiment [4]; 5.29 z-score in experiment [5]; 7.4 z-score in experiment [6]. The sequence further showed a binding signal in experiment [7] of 4.57 z-score.

On to “CCGATTAACATCAAGGGAATTTATGATGTTAATCGGGTCTTGATTCGCTTGACGCTGCTG”, for which the binding signal came out at 4.54 z-score in experiment [1]; 7.59 z-score in experiment [2]; 7.58 z-score in experiment [3]; 3.54 z-score in experiment [4]; 4.78 z-score in experiment [5]; 5.69 z-score in experiment [6]. Besides, the binding signal in experiment [7] was found to be 5.62 z-score.

As to “CCGATTAACATCAGGAACTTCCCTGATGTTAATCGGGTCTTGATTCGCTTGACGCTGCTG”, the binding signal in experiment [1] worked out at 4.62 z-score; in experiment [2], 5.28 z-score; in experiment [3], 3.16 z-score; in experiment [4], 1.73 z-score; in experiment [5], 4.4 z-score; in experiment [6], 7.58 z-score. For the same sequence, the binding signal in experiment [7] is 3.6 z-score.

Turning to “CCGATTAACATCAGGGGGATTAATGATGTTAATCGGGTCTTGATTCGCTTGACGCTGCTG”, the binding signal was determined as 6.25 z-score in experiment [1]; 6.39 z-score in experiment [2]; 7.21 z-score in experiment [3]; 6.77 z-score in experiment [4]; 5.97 z-score in experiment [5]; 5.39 z-score in experiment [6]. Moreover, the binding signal in experiment [7] stood at 6.36 z-score.

With “CCGATTAACATCAGGGGATCTTATGATGTTAATCGGGTCTTGATTCGCTTGACGCTGCTG”, the binding signal was found to be 7.32 z-score in experiment [1]; 7.01 z-score in experiment [2]; 7.89 z-score in experiment [3]; 3.1 z-score in experiment [4]; 6.67 z-score in experiment [5]; 6.41 z-score in experiment [6]. Also, in experiment [7], the binding signal stood at 6.06 z-score.

As for “CCGATTAACATCAAATTTCCCCCTGATGTTAATCGGGTCTTGATTCGCTTGACGCTGCTG”, the binding signal in experiment [1] came out at 9.03 z-score; in experiment [2], 9.93 z-score; in experiment [3], 12.8 z-score; in experiment [4] it was 12.3 z-score; in experiment [5], 7.24 z-score; in experiment [6], 7.79 z-score. The same sequence displayed a binding signal in experiment [7] of 7.66 z-score.

Turning to “CCGATTAACATCAGGGAAAATTATGATGTTAATCGGGTCTTGATTCGCTTGACGCTGCTG”, the binding signal in experiment [1] was 5.47 z-score; in experiment [2], 7.77 z-score; in experiment [3], 8.46 z-score; in experiment [4], 6.45 z-score; in experiment [5], 2.28 z-score; in experiment [6], 6.77 z-score. The binding signal in experiment [7] turned out to be 5.34 z-score.

With “CCGATTAACATCAAAATTCCCCCTGATGTTAATCGGGTCTTGATTCGCTTGACGCTGCTG”, the binding signal in experiment [1] is 10.1 z-score; in experiment [2], 11.6 z-score; in experiment [3], 13.3 z-score; in experiment [4], 11.3 z-score; in experiment [5] it was 9.16 z-score; in experiment [6], 9.32 z-score. Further, the binding signal in experiment [7] is 8.09 z-score.

In the case of “CCGATTAACATCAGGACGCCCCCTGATGTTAATCGGGTCTTGATTCGCTTGACGCTGCTG”, the binding signal was determined as 6.15 z-score in experiment [1]; 5.13 z-score in experiment [2]; 3.21 z-score in experiment [3]; 1.59 z-score in experiment [4]; 3.85 z-score in experiment [5]; 7.57 z-score in experiment [6]. In experiment [7], the binding signal was 4.71 z-score.

Consider “CCGATTAACATCACCCACTCCCCTGATGTTAATCGGGTCTTGATTCGCTTGACGCTGCTG”, for which the binding signal turned out to be 4.11 z-score in experiment [1]; 2.69 z-score in experiment [2]; 3.92 z-score in experiment [3]; 2.82 z-score in experiment [4]; 1.47 z-score in experiment [5]; 3.04 z-score in experiment [6]. The same sequence had a binding signal in experiment [7] of 3.03 z-score.

Take “CCGATTAACATCAAAAATCCACCTGATGTTAATCGGGTCTTGATTCGCTTGACGCTGCTG”: the binding signal in experiment [1] was found to be 2.25 z-score; in experiment [2], 2.65 z-score; in experiment [3] it was 3.34 z-score; in experiment [4] it was 1.26 z-score; in experiment [5] it was 4.27 z-score; in experiment [6], 3.29 z-score. Besides, in experiment [7], the binding signal came out at 4.62 z-score.

With “CCGATTAACATCAAATTTTCCCGTGATGTTAATCGGGTCTTGATTCGCTTGACGCTGCTG”, the binding signal in experiment [1] came out at 4.26 z-score; in experiment [2], 6.26 z-score; in experiment [3], 7.05 z-score; in experiment [4], 6.38 z-score; in experiment [5], 3.36 z-score; in experiment [6], 5.86 z-score. The sequence also registered a binding signal in experiment [7] of 4.58 z-score.

For the sequence “CCGATTAACATCAGGGAAAGACCTGATGTTAATCGGGTCTTGATTCGCTTGACGCTGCTG”, the binding signal was found to be 3.24 z-score in experiment [1]; 5.27 z-score in experiment [2]; 4.32 z-score in experiment [3]; 1.41 z-score in experiment [4]; 5.61 z-score in experiment [5]; 7.5 z-score in experiment [6]. Moreover, the binding signal in experiment [7] is 3.67 z-score.

In the case of “CCGATTAACATCAGGGGGAATTATGATGTTAATCGGGTCTTGATTCGCTTGACGCTGCTG”, the binding signal came out at 7.99 z-score in experiment [1]; 9.53 z-score in experiment [2]; 10.6 z-score in experiment [3]; 9.25 z-score in experiment [4]; 7.03 z-score in experiment [5]; 7 z-score in experiment [6]. This sequence also yielded a binding signal in experiment [7] of 7.24 z-score.

With “CCGATTAACATCAAGGGGATTTCTGATGTTAATCGGGTCTTGATTCGCTTGACGCTGCTG”, the binding signal in experiment [1] came to 9.69 z-score; in experiment [2], 10.8 z-score; in experiment [3], 12.7 z-score; in experiment [4], 2.79 z-score; in experiment [5] it was 9.09 z-score; in experiment [6], 7.73 z-score. Moreover, the binding signal in experiment [7] turned out to be 7.98 z-score.

With “CCGATTAACATCAGGGGAATCAATGATGTTAATCGGGTCTTGATTCGCTTGACGCTGCTG”, the binding signal amounted to 5.46 z-score in experiment [1]; 6.47 z-score in experiment [2]; 8.04 z-score in experiment [3]; 5.78 z-score in experiment [4]; 5.48 z-score in experiment [5]; 4.26 z-score in experiment [6]. In experiment [7], this sequence yielded a binding signal of 4.98 z-score.
